Screening results (PubChem)
Vaccinia mCherry = inhibitors of vaccinia virus infection (mCherry reporter signal); Vaccinia virus mCherry reporter infection, fluorescence; Potency, µM (top dose mostly 36.5 µM), inactives show at the highest dose activity change, negative = inhibition, most hits filed as inhibitors; hit rate 0.63% among 310,000; AID 720579; calls by dose curve; tested in A549 cells; note: potency is the fitted concentration of half-maximal effect; nearly all actives have a fitted effect of over 35% in size
FMDV inh = foot and mouth disease virus antiviral activity. FMDV antiviral cell-based qHTS. Potency, µM (titrated, usually from 57.9 µM), for inactives: at the top dose activity change, negative = inhibition, usual class: inhibitors. hit rate 1.2% among 410,000. AID 1159524; calls by dose curve; tested in HEK293T cells; note: read-out not given here; potency is the fitted concentration of half-maximal effect; nearly all actives have a fitted effect of over 45% in size
Sm TGR inh = blocks Schistosoma mansoni thioredoxin glutathione reductase. Q962Y6. purified TGR, DTNB reduction, TNB absorbance 405 nm. Potency, µM (doses to about 114 µM), without a hit: top-dose activity change, negative = inhibition, actives largely listed as inhibitors. hit rate 3% among 360,000. AID 485364; note: potency is the fitted concentration of half-maximal effect; nearly all actives have a fitted effect of over 60% in size
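First, TGR (20 nM dispensed) and NADPH were mixed with compound. Second, a 15 min room-temperature incubation followed. Third, further NADPH and then DTNB were added to start the reaction. Finally, TNB absorbance was monitored kinetically.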
HCV inh = HCV inhibition; hit rate 3.4% among 340,000; Huh7.5.1 HCVcc-Cre infection, luciferase reporter, 44 h; AID 651820; Potency, µM (top dose mostly 41.8 µM), inactives show top-dose activity change, negative = inhibition, usual class: inhibitors; note: potency is the fitted concentration of half-maximal effect
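Cells seeded at 1,000/well and cultured 4 h, then compounds added followed by HCVcc-Cre virus (~0.5 moi). After 44 h further culture, luciferase substrate was added, plates held 15 min at room temperature, and luminescence read for 15 sec.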
VACV Venus inh = inhibitors of vaccinia virus (Venus reporter); Vaccinia virus Venus reporter expression, fluorescence; Potency, µM (titrated, usually from 36.5 µM), for inactives: at the highest dose activity change, negative = inhibition, most hits filed as inhibitors; hit rate 0.46% among 330,000; calls by dose curve; tested in A549 cells; note: potency is the fitted concentration of half-maximal effect; nearly all actives have a fitted effect of over 30% in size
HCMV antiviral = inhibitors of human cytomegalovirus | HFF cells, HCMV-luciferase reporter, 72 h; stronger effect = lower value | activity change, negative = inhibition, % at 57.5 µM | hit rate 4.5% among 410,000; in the data active = activity change below about -60%; inconclusive = no clear call, values can overlap the other calls; inactive = above about -39%
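Inhibition of viral replication was scored as loss of reporter luminescence in HFFs infected with HCMV-luciferase (MOI 1 PFU/cell) for 72 h; compounds tested at 2 doses, normalized to buffer and Salinomycin controls.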
* marks the source's active call; other numbers are inactive results; i = inactive; ? = inconclusive; nt = not tested or not shown; [ ] = remark or other dose. Only some compounds are listed: those with a hit (about 9.3% of all), similar ones and a draw of the others. Unless noted, calls come from the whole dose curve; as a rule, active = well fitted curve in the direction sought with a large enough effect; inconclusive = small, poorly fitted or top-dose-only effect, or another doubt; inactive = no such curve, though single readings can be large; an effect the other way counts as inactive or inconclusive. % is set by controls: 0 for no effect and ±100 for the full control effect.

SMILES | Vaccinia mCherry | FMDV inh | Sm TGR inh | HCV inh | VACV Venus inh | HCMV antiviral
CCOC(=O)[C@]12CCCC=C1N(Cc1ccccc1)C(=O)[C@H](CC(=O)NCc1cccc3ccccc13)C2 | ? | -19% | nt | nt | ? | 20
O=C(CNC(=O)Cc1ccccc1)N=Nc1c(O)[nH]c2ccccc12 | -9% | 13% | 3% | -17% | -14% | -16
Cc1cc(C)nc(SCc2cn3ccccc3n2)n1 | nt | 15% | -7% | 10% | nt | -60*
COc1ccccc1NC(=O)CCCc1nnc2n(C)c(=O)c3sccc3n12 | -9% | -11% | 7% | -8% | 11% | 3
Cn1c(CC(=O)Nc2ccccc2F)nnc1SCC(=O)N1CCOCC1 | i | 42% | 0% | 12% | -12% | 20
CCOC(=O)c1nn(-c2ccccc2)c(C#N)c1NC(=O)c1nn(CC)cc1Br | -5% | 4% | 10% | ? | -18% | -27
O=[N+]([O-])c1ccc(NN=Cc2ccc(O)cc2)nc1 | ? | -17% | nt | -22% | -2% | 8
CCCS(=O)(=O)NC(=O)C1(C)CCCN(C(=O)c2cc(C)n(C(C)(C)C)n2)C1 (stereo not drawn) | 38% | 5% | nt | nt | 6% | -64*
O=C(O)CC1(CC(=O)Nc2ccc(Br)cc2)CCCCC1 | -12% | -10% | 1% | 7% | 17% | -20
Cc1ccc(C)c(N2CCN(C(=O)CCC(=O)N3CCOc4ccc(Cl)cc43)CC2)c1 | ? | -28% | 23% | 10µM* | ? | -80*
O=C(c1ccc(S(=O)(=O)N2CCCCCC2)cc1)N1CCC(CN2C(=O)c3cccc4cccc(c34)C2=O)CC1 | nt | -29% | -8% | 10µM* | ? | -26
Cc1ccc(NC(=O)c2ncn(CC(=O)N[C@H](C)c3cccc4ccccc34)n2)cc1C | i | 2% | nt | ? | -18% | 28
O=C(Cn1c(=O)oc2cc(S(=O)(=O)N3CCCCC3)ccc21)NCc1ccc(F)cc1 | -26% | 0% | -8% | nt | -20% | -12
Cc1ccc(/C=N/NC(=O)c2ccc3nc[nH]c3c2)o1 | i | -12% | -1% | 12% | -9% | -60*
Cn1c(C(=O)N2CCN(c3ccccc3)CC2)cc2cc(Cl)ccc21 | nt | -12% | -4% | 11% | nt | 41
COc1ccc(C(=O)/C=C/c2ccc(N3CCCCC3)c([N+](=O)[O-])c2)c(OC)c1 | 11µM* | ? | 0% | -24% | ? | -21
O=C(Nc1cccnc1)c1ccc(Cl)c(S(=O)(=O)N2CCc3ccccc32)c1 | i | -22% | 2% | -29% | -7% | ?
COc1cc(C2C(C#N)=C(N)N(c3ccc(F)cc3)C3=C2S(=O)(=O)CC3)ccc1O (stereo not drawn) | 10% | -4% | 45µM* | 3% | 4% | -10
C=C(C)C(COc1c2occc2cc2ccc(=O)oc12)OC(C)(C)C(O)COc1c2occc2cc2ccc(=O)oc12 (stereo not drawn) | -3% | -14% | nt | ? | 0% | -25
COc1ccc2nc(C)cc(N3CCN(c4ccccc4)CC3)c2c1 | -20% | -27% | -7% | 22µM* | -3% | -16
CC(C)(C)NC(=O)/C(=C/c1ccco1)c1ccccc1 | i | -21% | ? | -17% | 9% | 29
COc1ccc(OCC2CCNCC2)cc1 | nt | -20% | 35µM* | 3% | nt | 29
COc1ccc(CCn2c3c(c(=O)[nH]c2=S)CN(c2ccccc2)CN3)cc1OC | -13% | nt | nt | nt | ? | nt
CCOc1ccc(S(=O)(=O)/N=C(\N)c2ccccc2)cc1 | ? | -13% | 5% | ? | -7% | -39
CCS(=O)(=O)CCSc1nc(C)cc(C)c1C#N | -13% | nt | 6% | 15% | -11% | -27
SMILES | Vaccinia mCherry | FMDV inh | Sm TGR inh | HCV inh | VACV Venus inh | HCMV antiviral
COCCn1c(=O)cnc2cnc(N3CCN(C)CC3)nc21 | nt | -11% | nt | nt | nt | nt
Cc1cc(C)c2c(CCl)cc(=O)oc2c1 | -20% | 28µM* | 10µM* | 4% | ? | -95*
CCOC(=O)N1CCC(NC(=O)c2ccc(CS(=O)c3ccc(Cl)cc3)o2)CC1 (stereo not drawn) | -1% | -12% | -9% | -1% | -14% | -17
CN(C(=O)c1ccc(Oc2ccc([N+](=O)[O-])cc2)cc1)C1CCCCC1 | nt | ? | -1% | 13µM* | nt | -28
OCCCn1c(CCCNc2nc(-c3cccc(Br)c3)cs2)nc2cc(Cl)c(N3CCCCC3)cc21 | ? | ? | -4% | ? | ? | -15
CC1=NN(Cc2ccccc2)C(=O)C1C(c1ccc(Cl)cc1)C(C#N)C#N (stereo not drawn) | -28% | 28µM* | 14µM* | 3% | -24% | -23
COc1ccc(/C=C/C(=O)NC(=S)Nc2cc3oc4ccccc4c3cc2OC)cc1 | -4% | -3% | -1% | 8% | -7% | -32
O=C(NCC1CCCO1)c1ccc2c(=O)n(CC3CCCO3)c(=S)[nH]c2c1 (stereo not drawn) | nt | 6% | -8% | -22% | nt | 10
CCOC(=O)/C=C/C(=O)OCC(=O)Nc1ccc(OC)c(Cl)c1 | nt | -11% | 18µM* | -2% | nt | 23
Cc1ccc(C)c(C(=O)CN2C(=O)c3ccccc3C2=O)c1 | -22% | 17% | 5% | 11% | -3% | -14
S=C(NCc1ccccc1)NCc1ccccc1 | -12% | nt | 10% | -8% | -4% | ?
Cc1ccnc(NC(=O)C2COc3ccccc3O2)c1 (stereo not drawn) | i | 63% | 4% | 0% | -11% | -75*
COc1ccc(NC(=O)COc2ccccc2C)cc1S(=O)(=O)N1CCCCC1 | -17% | ? | 1% | 8.9µM* | -24% | -27
COc1ccc(-c2nsc3c(N4CCN(S(=O)(=O)c5ccccc5F)CC4)ncnc23)cc1 | -10% | nt | 3% | -1% | -5% | -12
CCOc1cc(CNCCSc2nnnn2C)ccc1OCc1ccc(Cl)cc1Cl | ? | ? | 1% | nt | -28% | -99*
N#Cc1c[nH]n2c(NC3CCCC3)c(-c3ccc(Br)cc3)nc12 | -18% | -14% | -9% | nt | -26% | -14
O=C(Nc1ncc(S(=O)(=O)c2ccc([N+](=O)[O-])cc2)s1)c1ccccc1F | -8%[7.34 µM] | -28% | 17% | -17% | 2%[7.34 µM] | -15
CN(C)c1ccc(/C=C/c2ccc3ccccc3[n+]2C)cc1 | 175% | ? | 1% | 0.89µM* | 275% | -99*
Cc1ccc2c(c1)N(CCC(=O)NCC1CCCO1)C(=O)CO2 (stereo not drawn) | nt | 11% | -24% | 21% | nt | 4
Cc1cccc(-n2ncc3c(NCc4ccco4)ncnc32)c1 | nt | -16% | 45µM* | ? | ? | 119
